The text below walks through data of PubChem BioAssay (NCI).

About 83,000 compounds went through this panel and 20% of them were active in at least one assay; those are over-represented in the sample as a whole.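 Treatment: one concentration, 48 hours, 96-well format. Scoring: percent growth, with anything below 10 considered active.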 Unmarked numbers belong to inactive results. The source made the active and inactive calls.

Among the test systems are T-47D breast; BT-549 breast; MDA-MB-435 melanoma; SW-620 colon; MCF7 breast; HCT-116 colon; HCC-2998 colon; KM12 colon.
Common to all, as to experiment: NCI-60 one-dose screen, 48 h (100 = growth as untreated, 0 = no growth, -100 = all killed)
Common to all, as to conditions: 10 µM unless noted

Take `O=S(=O)(NCCCNc1cc(-c2cn(-c3ccccc3)nc2-c2cccc(O)c2)ccn1)c1ccc(Br)cc1`: the growth is 12.5% in the assay on T-47D breast; 7.68% (active) in the assay on BT-549 breast; 9.98% (active) in the assay with MDA-MB-435 melanoma; 10.7% with SW-620 colon; 7.31% (active) in the assay with MCF7 breast; 9.44% (active) in the assay on HCT-116 colon. The growth in the assay on HCC-2998 colon was -62.4% (active); with KM12 colon, 7.88% (active).

Regarding `NC(CC(N)C(=O)O)C(=O)O` (stereo not drawn), the growth with T-47D breast was 92.9%; in the assay with BT-549 breast, 105%; with MDA-MB-435 melanoma, 103%; in the assay with SW-620 colon it was 104%; in the assay on MCF7 breast, 98.7%; in the assay with HCT-116 colon it was 102%. Moreover, the growth in the assay with HCC-2998 colon is 99.3%; in the assay with KM12 colon it was 113%.

On to `C=C1C(=O)O[C@H]2[C@H]1CC/C(COC(=O)NCc1ccc(OC)cc1)=C\CC[C@@]1(C)O[C@@H]21`, for which the growth with T-47D breast was 17.5%; in the assay on BT-549 breast it was 29.7%; in the assay with MDA-MB-435 melanoma, 46.9%; in the assay on SW-620 colon, 1.83% (active); with MCF7 breast, 15.2%; in the assay with HCT-116 colon, -48.7% (active). Further, the growth is 83.5% in the assay with HCC-2998 colon and 73.8% in the assay with KM12 colon.

As for `O=C1OC(c2ccccc2)=N/C1=C\c1ccc([N+](=O)[O-])cc1`, the growth is 106% in the assay with T-47D breast; 101% in the assay on BT-549 breast; 106% in the assay with MDA-MB-435 melanoma; 92.4% with SW-620 colon; 103% with MCF7 breast; 97.8% with HCT-116 colon. For the same compound, the growth was 108% with HCC-2998 colon and 94.5% in the assay with KM12 colon.

For `COc1ccc(/C=C/C(=O)c2cc(OC)c(OC)c(OC)c2)cc1OCc1cn(Cc2ccc(F)cc2)nn1`, the growth in the assay on T-47D breast was 50.4%; in the assay on BT-549 breast, 25.7%; in the assay on MDA-MB-435 melanoma, 5.55% (active); in the assay with SW-620 colon it was 15.4%; in the assay on MCF7 breast, 13%; in the assay with HCT-116 colon it was 15%. Moreover, the growth in the assay with HCC-2998 colon is 101%; in the assay on KM12 colon, 6.55% (active).

Regarding `CN(C)c1nc(N)c(N=O)c(N)n1`, the growth in the assay on T-47D breast is 104%; in the assay with BT-549 breast it was 115%; in the assay with MDA-MB-435 melanoma, 110%; with SW-620 colon it was 108%; in the assay with MCF7 breast, 102%; in the assay on HCT-116 colon, 105%. The growth in the assay with HCC-2998 colon is 113%; with KM12 colon it was 108%.

For the compound `COC(=O)c1ccc(C)cc1`, the growth was 91.4% in the assay on T-47D breast; 120% with BT-549 breast; 101% in the assay on MDA-MB-435 melanoma; 101% in the assay with SW-620 colon; 91.7% in the assay on MCF7 breast; 101% in the assay with HCT-116 colon. Further, the growth in the assay on HCC-2998 colon was 109%; in the assay with KM12 colon, 108%.

For the compound `CC(C)N(Cc1ccc(CN(C(=O)CCl)C(C)C)cc1)C(=O)CCl`, the growth is -14.8% (active) with T-47D breast; 18.6% in the assay with BT-549 breast; 27.2% with MDA-MB-435 melanoma; 2.78% (active) in the assay on SW-620 colon; 23.8% with MCF7 breast; -67.4% (active) with HCT-116 colon. Moreover, the figures for the growth in the assay on HCC-2998 colon and with KM12 colon were 93.8% and 41.1%, respectively.

For the compound `N#Cc1c(NC(=O)c2ccc([N+](=O)[O-])o2)[n+]([O-])c2cc(F)c(F)cc2[n+]1[O-]`, the growth in the assay on T-47D breast was 118%; with BT-549 breast, 203%; with MDA-MB-435 melanoma, 109%; in the assay on SW-620 colon it was 128%; with MCF7 breast, 96.5%; with HCT-116 colon, 104%. The results for the growth with HCC-2998 colon and with KM12 colon were 106% and 98.9%, respectively.

Turning to `Cc1cccc(NC(=O)c2sc3nc4c(cc3c2N)CCCC4)c1`, the growth with T-47D breast is 53.5%; in the assay on BT-549 breast, 50.8%; with MDA-MB-435 melanoma it was -22.9% (active); in the assay on SW-620 colon it was 36%; with MCF7 breast it was 11.3%; with HCT-116 colon it was 22.3%. Moreover, the growth is 70.6% in the assay on HCC-2998 colon and 22.9% in the assay with KM12 colon.

As to `CC1Cc2c(N(C)C)ncnc2N(C)c2ccc(O)cc21` (stereo not drawn), the growth in the assay with T-47D breast was 89.7%; in the assay with BT-549 breast, 88.8%; in the assay with MDA-MB-435 melanoma, 8.93% (active); in the assay on SW-620 colon, 63.5%; in the assay with MCF7 breast, 73.9%; in the assay on HCT-116 colon it was 79.6%. Besides, the growth with HCC-2998 colon is 88.8%; in the assay on KM12 colon, 59.9%.

Take `COc1ccc(NC(=O)c2cc3ccccc3nc2Nc2cc(OC)c(OC)c(OC)c2)cc1`: the growth was 27.1% in the assay with T-47D breast; 52.8% in the assay with BT-549 breast; 63.9% in the assay with MDA-MB-435 melanoma; 75.1% in the assay on SW-620 colon; 39.4% with MCF7 breast; 48.2% in the assay with HCT-116 colon. Besides, the growth is 89% with HCC-2998 colon and 37.9% in the assay on KM12 colon.

`COc1ncc(-c2ccc3ncnc(Nc4cccc(Cl)c4)c3c2)cc1NS(=O)(=O)C1CC1`: the growth was -1.98% (active) with T-47D breast; 2.9% (active) with BT-549 breast; 47.9% in the assay on MDA-MB-435 melanoma; 51.1% in the assay with SW-620 colon; 7.65% (active) with MCF7 breast; 49.2% in the assay on HCT-116 colon. Besides, the results for the growth in the assay with HCC-2998 colon and in the assay on KM12 colon were 59.9% and 69.7%, respectively.

Regarding `CCOP(=O)(CCN1CCN(CCCCCOc2cc3c(cc2OC)C(=O)N2CCC[C@H]2C=N3)CC1)OCC`, the growth was 46% with T-47D breast; 52.5% with BT-549 breast; 93.7% in the assay on MDA-MB-435 melanoma; 63.5% with SW-620 colon; 35.9% in the assay on MCF7 breast; 80.1% in the assay with HCT-116 colon. Also, the growth is 80.8% in the assay on HCC-2998 colon and 111% with KM12 colon.

As for `ClC1=C(Cl)C(Cl)=C(Cl)C1=Cc1ccc(Cl)cc1Cl`, the growth in the assay with T-47D breast was -0.12% (active); with BT-549 breast it was -26.3% (active); in the assay on MDA-MB-435 melanoma, -52.4% (active); in the assay with SW-620 colon, -43.9% (active); with MCF7 breast, 4.25% (active); in the assay on HCT-116 colon, -55.5% (active). Also, the growth in the assay on HCC-2998 colon was -89.7% (active); in the assay on KM12 colon, -78.9% (active).

`O=C(O)C(Cc1ccccc1)N1C(=O)/C(=C/C(Cl)=C/c2ccc([N+](=O)[O-])cc2)SC1=S` (stereo not drawn): the growth is 1.08% (active) with T-47D breast; -28.1% (active) with BT-549 breast; -41.7% (active) in the assay on MDA-MB-435 melanoma; 5.12% (active) with SW-620 colon; 26.1% in the assay with MCF7 breast; -59.5% (active) in the assay on HCT-116 colon. For the same compound, the growth in the assay with HCC-2998 colon was 3.58% (active); with KM12 colon it was 14.8%.
